Measurements from PubChem BioAssay (Tox21).
Records with an inconclusive call do not appear. Calls of active or inactive are those of the source. Unless noted, calls come from the whole dose curve.

Key:
[1] = Nuclear factor erythroid 2-related factor 2/antioxidant responsive element (Nrf2/ARE) small molecule agonists: qHTS cell viability counter screen in human keratinocytes (AID 1919968; active = well fitted curve in the direction sought with a large enough effect in the repeat runs; an effect the other way counts as inactive or inconclusive; note: nearly all actives have a fitted effect of over 55% in size; note: potency is the fitted concentration of half-maximal effect)
How it was run: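 KeratinoSens cells (HaCaT keratinocytes stably carrying an ARE-luciferase reporter) were seeded at 1,500 cells/well and rested 5 h at 37 C/5% CO2. They were then exposed to compounds in DMSO for 23 h. Viability was read by CellTiter-Fluor fluorescence after 1 h.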

[2] = Nuclear factor erythroid 2-related factor 2/antioxidant responsive element (Nrf2/ARE) small molecule agonists: luciferase reporter gene qHTS assay in human keratinocytes (AID 1919969); note: nearly all actives have a fitted effect of over 35% in size; note: potency is the fitted concentration of half-maximal effect
[3] = molecular target: KiSS-1 receptor (Homo sapiens) (UniProt Q969F8); assay: Human kisspeptin (KISS1R) small molecule agonists, calcium flux assay in KISS1R-HEK293 cells (AID 1920064; active = well fitted curve in the direction sought with a large enough effect in the repeat runs; an effect the other way counts as inactive or inconclusive)
How it was run: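 HEK293 cells stably expressing human KISS1R were plated 18 h at 37 °C, loaded with calcium dye for 1 h at 37 °C, then given compound by pin tool. Fluorescence (Ex/Em 480/540) was read kinetically for 3 min.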

[4] = G protein-coupled receptor (GPCR) small molecule agonists, calcium flux assay: HEK293 wild type cell line counter screen (AID 1920065)
How it was run: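 Cells were plated and cultured 18 h at 37 C/5% CO2, then loaded with calcium dye for 1 h at 37 C. Compounds in DMSO were pin-transferred in agonist mode, and fluorescence (Ex/Em 480/540) was read kinetically for 3 min at 1 s intervals.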

[5] = p53 small molecule agonists, cell-based qHTS assay with human liver microsomes (AID 1963577);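 note: p53 response element beta-lactamase reporter cells with liver microsomes plus NADPH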
How it was run: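 Metabolically competent format: test substances, human liver microsomes and NADPH (both 0.5 mg/mL final) incubated with p53RE-bla cells 16 h at 37 C. Beta-lactamase reporter signal then quantified by fluorescence.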

[6] = p53 small molecule agonists, cell-based qHTS assay with rat liver microsomes (AID 1963578)
How it was run: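 Each plate received p53RE-bla cells, then compound, then rat liver microsomes and NADPH (both 0.5 mg/mL final). Plates were held 16 h at 37 C, and beta-lactamase activity was detected with LiveBLAzer over 2 h.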

[7] = p53 small molecule agonists, cell-based qHTS assay with human liver microsomes: qHTS cell viability counter screen (AID 1963579); note: nearly all actives have a fitted effect of over 45% in size; note: potency is the fitted concentration of half-maximal effect
How it was run: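 Tox21 library compounds, delivered from DMSO stocks, were tested on p53RE-bla cells together with 0.5 mg/mL human liver microsomes and 0.5 mg/mL NADPH (final) over 16 h at 37 C; CellTiter-Glo luminescence served as the cytotoxicity measure.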

[8] = p53 small molecule agonists, cell-based qHTS assay with rat liver microsomes: qHTS cell viability counter screen (AID 1963580); note: nearly all actives have a fitted effect of over 45% in size
How it was run: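 p53RE-bla HCT-116 cells (4,000/well) rested 5 h at 37 C, then given Tox21 compounds in DMSO with rat liver microsomes (0.5 mg/mL final) plus NADPH (0.5 mg/mL final) for 16 h at 37 C. Viability read by CellTiter-Glo luminescence after 30 min at room temperature.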

[9] = p53 small molecule agonists, cell-based qHTS assay: qHTS cell viability counter screen (AID 1963581); note: nearly all actives have a fitted effect of over 45% in size
How it was run: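 p53RE-bla HCT-116 cells were exposed to compounds for 16 h at 37 C; after the beta-lactamase FRET read in the same wells, CellTiter-Glo was added and luminescence (intracellular ATP) read after 30 min at room temperature.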

[10] = molecular target: 5-hydroxytryptamine receptor 2A (Homo sapiens) (UniProt P28223); assay: 5-hydroxytryptamine receptor 2A (HTR2A) small molecule antagonists, cell-based qHTS assay (AID 1963586); note: nearly all actives have a fitted effect of over 45% in size
How it was run: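 Antagonist-mode intracellular calcium assay: DOI (4 nM) added after 5 min compound pre-incubation at room temperature to dye-loaded HTR2A-CHO cells. Fluorescence followed for 3 min, sampled every second.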

[11] = molecular target: Muscarinic acetylcholine receptor M1 (Homo sapiens) (UniProt P11229); assay: Cholinergic receptor muscarinic 1 (CHRM1) small molecule agonists, cell-based qHTS assay (AID 1963589); note: nearly all actives have a fitted effect of over 35% in size; note: potency is the fitted concentration of half-maximal effect
How it was run: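 CHO cells stably expressing human CHRM1, seeded 18 h at 37 C/5% CO2, dye-loaded 1 h at 37 C, then given compound in agonist mode; intracellular calcium fluorescence read kinetically at 1 s intervals. Fifteen concentrations, three independent runs.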

[12] = molecular target: Beta-2 adrenergic receptor (Homo sapiens) (UniProt P07550); assay: Adrenergic beta2 receptor (ADRB2) small molecule antagonists, cell-based qHTS assay (AID 1963592); note: nearly all actives have a fitted effect of over 50% in size; note: potency is the fitted concentration of half-maximal effect
How it was run: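 Cells (CHO, stable ADRB2 overexpression) incubated 18-20hr at 37C; compounds added from DMSO; agonist mix (1nM isoproterenol, 100uM IBMX, 25uM Ro-20-1724) added; 0.5hr RT; d2-cAMP and anti-cAMP-cryptate added; 1hr RT; 665/615 nm read.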

[13] = molecular target: 5-hydroxytryptamine receptor 2A (Homo sapiens) (UniProt P28223); assay: 5-hydroxytryptamine receptor 2A (HTR2A) small molecule agonists, cell-based qHTS assay (AID 1963587); note: nearly all actives have a fitted effect of over 30% in size; note: potency is the fitted concentration of half-maximal effect
How it was run: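 HTR2A-CHO cells, plated 18 h at 37 C/5% CO2, dye-loaded 1 h at 37 C; compounds in DMSO added by pin tool (agonist mode). Intracellular calcium flux read as kinetic fluorescence on FDSS over 2 min at 1 s intervals.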

[14] = molecular target: Muscarinic acetylcholine receptor M1 (Homo sapiens) (UniProt P11229); assay: Cholinergic receptor muscarinic 1 (CHRM1) small molecule antagonists, cell-based qHTS assay (AID 1963588); note: nearly all actives have a fitted effect of over 40% in size
How it was run: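 CHRM1-CHO calcium-flux assay, antagonist mode. Cells were seeded 18 h, dye-loaded 1 h at 37 C and given compound for 5 min at RT, then acetylcholine was added at 50nM. FDSS fluorescence was read 3 min; 15 concentrations, three runs.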

[15] = molecular target: D(2) dopamine receptor (Homo sapiens) (UniProt P14416); assay: Dopamine D2 receptor (DRD2) small molecule agonists, cell-based qHTS assay (AID 1963594); note: nearly all actives have a fitted effect of over 35% in size
How it was run: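 HEK293 cells stably expressing DRD2 were cultured 24 h at 37 C, then given Ro20-1724 (0.1 mM final) and compounds for 10 min at room temperature. NKH477 (200nM) was then added for 30 min. cAMP was read by HTRF.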

[16] = molecular target: D(2) dopamine receptor (Homo sapiens) (UniProt P14416); assay: Dopamine D2 receptor (DRD2) small molecule antagonists, cell-based qHTS assay (AID 1963595; active = well fitted inhibition curve with a large enough effect in the signal ratio in the repeat runs, with a control signal flat; the % refers to the signal ratio; note: potency is the fitted concentration of half-maximal effect)
How it was run: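 Antagonism was scored as restored cAMP in HEK293-DRD2 cells. These cells were stimulated with 200 nM NKH477 and 12 nM quinpirole for 30 min at room temperature, in the presence of 0.1 mM Ro20-1724.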

[17] = molecular target: Gonadotropin-releasing hormone receptor (Homo sapiens) (UniProt P30968); assay: Human gonadotropin-releasing hormone receptor (GnRHR) small molecule agonists, calcium flux assay in GnRHR-HEK293 cells (AID 1920063); note: nearly all actives have a fitted effect of over 35% in size
How it was run: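 HEK293 cells stably expressing human GnRHR were plated 18 h at 37 °C, loaded with calcium dye 1 h at 37 °C, then given compound in agonist mode; fluorescence (Ex/Em 480/540) read kinetically for 3 min at 1 s intervals.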

[18] = cAMP Responsive Elements (CRE) small molecule antagonists, cell-based qHTS assay (AID 1963591; active = well fitted inhibition curve with a large enough effect in the signal ratio in the repeat runs, not every such curve was filed as active; the % refers to the signal ratio)
How it was run: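 CRE-bla HEK293T cells were plated 18 h at 37 °C/5% CO2, pinned with compound in DMSO, then stimulated with NKH477 at 0.25 uM final for 3 h. LiveBLAzer B/G FRET substrate was added and plates incubated 2 h at room temperature.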

[19] = molecular target: Beta-2 adrenergic receptor (Homo sapiens) (UniProt P07550); assay: Adrenergic beta2 receptor (ADRB2) small molecule agonists, cell-based qHTS assay (AID 1963593);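 note: CHO cells stably overexpressing human ADRB2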
How it was run: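 CHO cells stably over-expressing ADRB2 were plated overnight at 37C, then dosed with compounds plus a stimulation mix containing 100uM IBMX and 25uM Ro-20-1724 for 0.5hr at room temperature. cAMP was measured by HTRF competition, 1hr.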

[20] = cAMP Responsive Elements (CRE) small molecule agonists, cell-based qHTS assay (AID 1963590)
How it was run: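 CRE-bla HEK 293T cells in DMEM with 10% dialyzed FBS, NEAA, pyruvate and 25 mM HEPES were plated 18 h at 37 C/5% CO2, then exposed to compounds in DMSO for 3 h before LiveBLAzer B/G FRET substrate addition.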

Measured: Potency

Beta-2 adrenergic receptor (Homo sapiens), sequence (P07550 whole entry, looked up): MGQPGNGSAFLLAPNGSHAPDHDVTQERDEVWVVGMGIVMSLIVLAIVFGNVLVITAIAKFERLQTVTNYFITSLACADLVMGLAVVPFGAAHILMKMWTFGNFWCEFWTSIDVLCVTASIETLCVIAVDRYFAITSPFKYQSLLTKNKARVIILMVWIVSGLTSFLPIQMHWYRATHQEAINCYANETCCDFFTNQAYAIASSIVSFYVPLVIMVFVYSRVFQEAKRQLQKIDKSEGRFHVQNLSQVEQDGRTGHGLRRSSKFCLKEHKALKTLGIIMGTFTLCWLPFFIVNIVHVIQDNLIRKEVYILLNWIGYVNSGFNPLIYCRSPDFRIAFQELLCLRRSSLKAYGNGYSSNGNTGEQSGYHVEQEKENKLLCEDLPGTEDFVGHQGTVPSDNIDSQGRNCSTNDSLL
D(2) dopamine receptor (Homo sapiens), sequence (P14416 whole entry, looked up): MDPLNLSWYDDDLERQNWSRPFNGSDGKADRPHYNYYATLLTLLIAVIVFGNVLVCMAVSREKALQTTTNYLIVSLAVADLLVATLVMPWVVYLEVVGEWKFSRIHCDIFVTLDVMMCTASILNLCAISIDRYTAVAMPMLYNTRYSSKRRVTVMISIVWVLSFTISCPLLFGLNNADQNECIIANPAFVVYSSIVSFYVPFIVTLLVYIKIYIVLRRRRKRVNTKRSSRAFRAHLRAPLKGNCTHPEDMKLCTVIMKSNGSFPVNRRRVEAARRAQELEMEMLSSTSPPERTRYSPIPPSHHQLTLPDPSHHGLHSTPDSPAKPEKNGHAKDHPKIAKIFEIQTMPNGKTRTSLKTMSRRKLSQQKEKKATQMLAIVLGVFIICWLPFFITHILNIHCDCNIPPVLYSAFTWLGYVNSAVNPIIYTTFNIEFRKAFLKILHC
5-hydroxytryptamine receptor 2A (Homo sapiens), sequence (P28223 whole entry, looked up): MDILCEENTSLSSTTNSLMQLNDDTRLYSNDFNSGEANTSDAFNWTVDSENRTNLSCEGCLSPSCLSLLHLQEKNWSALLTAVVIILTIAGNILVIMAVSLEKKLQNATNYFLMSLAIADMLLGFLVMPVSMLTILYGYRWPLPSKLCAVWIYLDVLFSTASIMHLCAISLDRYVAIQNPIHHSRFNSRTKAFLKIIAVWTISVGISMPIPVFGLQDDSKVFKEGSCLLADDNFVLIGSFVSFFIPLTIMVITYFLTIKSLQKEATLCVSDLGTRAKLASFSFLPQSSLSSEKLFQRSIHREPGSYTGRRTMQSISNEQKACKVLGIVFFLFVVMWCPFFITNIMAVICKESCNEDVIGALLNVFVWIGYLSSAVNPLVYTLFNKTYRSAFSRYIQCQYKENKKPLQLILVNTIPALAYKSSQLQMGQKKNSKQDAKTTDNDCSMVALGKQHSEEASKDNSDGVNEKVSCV
KiSS-1 receptor (Homo sapiens), sequence (Q969F8 whole entry, looked up): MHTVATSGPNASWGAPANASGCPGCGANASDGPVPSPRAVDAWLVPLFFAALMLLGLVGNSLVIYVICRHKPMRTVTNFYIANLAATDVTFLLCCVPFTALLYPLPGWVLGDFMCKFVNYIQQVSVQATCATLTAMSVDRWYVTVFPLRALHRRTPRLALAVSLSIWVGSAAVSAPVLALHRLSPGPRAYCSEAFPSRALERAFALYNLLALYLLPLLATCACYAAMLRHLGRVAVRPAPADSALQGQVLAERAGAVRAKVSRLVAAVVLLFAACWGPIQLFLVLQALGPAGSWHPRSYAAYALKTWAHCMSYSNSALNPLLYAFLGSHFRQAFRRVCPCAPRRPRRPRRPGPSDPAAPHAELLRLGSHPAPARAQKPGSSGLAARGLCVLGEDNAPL
Muscarinic acetylcholine receptor M1 (Homo sapiens), sequence (P11229 whole entry, looked up): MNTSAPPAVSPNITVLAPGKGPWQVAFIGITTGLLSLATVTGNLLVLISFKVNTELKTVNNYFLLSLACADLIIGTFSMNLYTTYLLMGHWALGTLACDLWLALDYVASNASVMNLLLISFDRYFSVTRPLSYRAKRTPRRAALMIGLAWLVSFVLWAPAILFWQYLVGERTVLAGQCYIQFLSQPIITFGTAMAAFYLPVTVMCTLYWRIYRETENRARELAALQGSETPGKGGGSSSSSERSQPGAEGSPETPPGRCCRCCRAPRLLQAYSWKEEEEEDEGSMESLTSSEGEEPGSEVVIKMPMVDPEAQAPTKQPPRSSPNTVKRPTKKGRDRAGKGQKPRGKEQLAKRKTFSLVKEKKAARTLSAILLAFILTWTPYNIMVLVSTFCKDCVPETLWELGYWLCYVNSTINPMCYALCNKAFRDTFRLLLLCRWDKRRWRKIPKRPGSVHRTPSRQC
Gonadotropin-releasing hormone receptor (Homo sapiens), sequence (P30968 whole entry, looked up): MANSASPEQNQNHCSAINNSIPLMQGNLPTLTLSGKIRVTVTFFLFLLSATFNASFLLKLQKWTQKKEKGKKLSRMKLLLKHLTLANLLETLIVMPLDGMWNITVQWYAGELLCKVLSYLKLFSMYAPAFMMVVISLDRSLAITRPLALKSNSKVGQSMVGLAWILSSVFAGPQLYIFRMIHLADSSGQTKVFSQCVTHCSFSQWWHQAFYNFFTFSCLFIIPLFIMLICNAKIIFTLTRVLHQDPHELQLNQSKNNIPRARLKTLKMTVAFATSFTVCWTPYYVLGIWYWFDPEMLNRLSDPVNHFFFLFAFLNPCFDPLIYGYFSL

CN[C@H]1CC[C@@H](c2ccc(Cl)c(Cl)c2)c2ccc(S(N)(=O)=O)cc21
active: [1] 61.1 µM | [12] 48.6 µM
inactive: [2] | [3] | [4] | [5] | [6] | [7] | [8] | [9] | [10] | [11]

CS(=O)(=O)CCNCc1ccc(-c2ccc3ncnc(Nc4ccc(OCc5cccc(F)c5)c(Cl)c4)c3c2)o1
inactive: [2] | [3] | [4] | [5] | [7] | [8] | [9] | [10] | [13] | [14] | [12] | [15] | [16]
active: [1] 29.8 µM | [11] 0.012 µM

O=S(=O)(O)c1cc(O)ccc1O
inactive: [1] | [2] | [17] | [4] | [10] | [13] | [14] | [11] | [18] | [12] | [19] | [15] | [16]

O=C1C=CC(=O)N1c1ccccc1
inactive: [3] | [4] | [6] | [10]
active: [1] 27.3 µM | [2] 15.4 µM | [7] 20.4 µM | [13] 24.5 µM | [16] 13.7 µM

CC(CCc1ccc2c(c1)OCO2)NN (centres undefined)
inactive: [1] | [2] | [3] | [4] | [7] | [8] | [9] | [10] | [13] | [14] | [11] | [20] | [18] | [12] | [19] | [15] | [16]

CCCCNCC
inactive: [1] | [2] | [3] | [4] | [7] | [8] | [9] | [10] | [13] | [14] | [11] | [20] | [18] | [12] | [15] | [16]

Cc1ccc(C(=O)O)cc1[N+](=O)[O-]
inactive: [1] | [2] | [3] | [4] | [7] | [8] | [9] | [10] | [14] | [11] | [20] | [18] | [12] | [15] | [16]

CN(C)C(C)(C)CO
inactive: [1] | [2] | [3] | [4] | [7] | [8] | [9] | [10] | [13] | [14] | [11] | [20] | [18] | [12] | [19] | [15] | [16]
